Among all 390,000 compounds or so, about 60 (0.02%) were called active. The full list was thinned out, with actives kept by preference. A number with no mark means an inactive call. No stated cut-off is given here; in the data, active means activity change below about -50%; inconclusive means between about -30% and that limit; inactive means weaker than that.
target: Mucolipin-1 (Homo sapiens) (UniProt Q9GZU1); assay: qHTS for Inhibitors of the Human Mucolipin Transient Receptor Potential 1 (TRPML1); details: TRPML1-inducible cells, Ca2+ dye fluorescence, FDSS; stronger effect = lower value; inhibition of EC80 agonist-evoked calcium signal;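 further: stimulus is agonist 54-4 at its EC80 concentration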
Description: Mutations of human Mucolipin transient receptor potential 1 (TRPML1) cause type IV mucolipidosis (ML4), a devastating neurodegenerative disease in young children. […] Currently, there is no treatment for ML4. […] Under physiological conditions, TRPMLs regulate membrane trafficking by transducing information about PI(3,5)P2 levels into changes in juxtaorganellar Ca2+, thereby triggering membrane fusion/fission events in the late endocytic pathways (endolysosomal trafficking). In addition, TRPML1 mediates release of Fe2+ from late endosomes and lysosomes, which is essential for cellular iron metabolism. Thus, impaired ion (Ca2+ and Fe2+) homeostasis underlies lysosomal dysfunction and ML4 phenotypes. In ML4 cells, the problem is twofold. First, defective Ca2+-dependent membrane trafficking due to TRPML1-deficiency causes accumulation of lipids and other bio-materials in the lysosome. The second strike comes from the lysosomal iron overload (due to impairment of TRPML1's Fe2+ conductivity), which converts the accumulated materials into the nondegradable (resistant to lysosomal degradation) lipofuscin (also called aging pigment) in the lysosome. Lipofuscin accumulation dramatically compromises the functions of lysosomes.
Niemann-Pick type C (NPC) disease is another lysosome storage disease (LSD) with severe neurodegeneration during the childhood. Currently, there is no cure for NPC. […] Thus, TRPML1 is likely to be an essential regulator of lysosome ion homeostasis. We specifically hypothesize that stimulating TRPML1's Fe2+/Ca2+ channel activity in the lysosome using synthetic agonists can alleviate neurodegeneration associated with ML4 or NPC.
To this end, a high throughput screen was developed in a miniaturized format to screen against the Molecular Libraries Small Molecule Repository (MLSMR) to find small molecules that act either as inhibitors or agonist against the TRPML1 channel.
NIH Chemical Genomics Center [NCGC]
NIH Molecular Libraries Probe Centers Network [MLPCN]
Assay Submitter (PI): Haoxing Xu, University of Michigan Ann Arbor
TRPML1-DL cells are dissociated from flasks, counted and, brought up to a density of 500,000 cells per mL of media containing a 1X Tet inducer. Using a Multidrop Combi, 3 uL of this cell solution is dispensed to each well of a 1536 TC treated, black, clear bottom hi base plate for a final cell density of 1,500 cells per well. The assay plates are incubated overnight (approximately 16 hours) at 37 degrees C and 5% CO2. Using a Multidrop Combi, 2 uL of ABD Ca8 no wash dye plus quencher is added to each well. The assay plates incubate at room temperature in the dark for 45-90 minutes. The assay plate is read on the FDSS using the following protocol: 10 second baseline read, 23 nL of compounds and controls are added using 1536 pintool, agonist read for 110 seconds, 1 uL EC80 addition (4 uM final 54-4 diluted in media), antagonist read for 110 seconds.
On the % scale 0 is the no-effect control and ±100 the full control effect.

Sequence of Mucolipin-1 (Homo sapiens) (Q9GZU1 whole entry, looked up, the tested form may be a part): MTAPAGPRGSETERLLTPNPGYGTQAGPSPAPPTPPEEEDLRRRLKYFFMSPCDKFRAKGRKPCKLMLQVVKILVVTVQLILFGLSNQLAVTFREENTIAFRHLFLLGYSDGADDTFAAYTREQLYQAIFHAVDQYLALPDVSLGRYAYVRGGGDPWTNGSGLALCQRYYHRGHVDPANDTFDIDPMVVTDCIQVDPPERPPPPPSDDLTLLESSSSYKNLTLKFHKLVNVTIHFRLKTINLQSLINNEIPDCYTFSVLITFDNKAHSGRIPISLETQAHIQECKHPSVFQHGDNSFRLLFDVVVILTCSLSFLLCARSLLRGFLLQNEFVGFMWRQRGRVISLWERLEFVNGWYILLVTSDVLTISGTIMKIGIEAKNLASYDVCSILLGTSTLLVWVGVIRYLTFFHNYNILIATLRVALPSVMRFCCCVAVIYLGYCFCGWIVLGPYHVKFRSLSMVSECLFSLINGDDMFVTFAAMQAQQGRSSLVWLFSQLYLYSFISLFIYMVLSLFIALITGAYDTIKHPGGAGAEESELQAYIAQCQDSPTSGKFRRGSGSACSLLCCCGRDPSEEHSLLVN

SMILES | activity change, negative = inhibition
C#CC(C)(CC)NC(=O)Cn1nnc(-c2ccc(OCc3c(F)cccc3Cl)cc2)n1 (configuration not stated) | -6.13%
COc1ccc(C2=NC3(CCCCC3)N(CC(=O)Nc3ccc(C(C)C)cc3)C2=O)cc1 | 8.59%
COc1ccc(CC(=O)N2CC(=O)Nc3ccc(Br)cc3C2c2ccc(F)cc2)cc1OC (configuration not stated) | 5.98%
Cc1ccc(C)c(Cn2c(CCCNC(=O)C3CCCCC3)nc3ccccc32)c1 | 22.7%
Cc1ccc(C)c(Oc2c(C(F)(F)F)oc3c(CN4CCN(C)CC4)c(O)ccc3c2=O)c1 | 11.9%
Cc1cc(N2CCOCC2)nc2ccc(NC(=S)N3CCN(Cc4ccccc4)CC3)cc12 | -15.7%
Cc1ccc(CN(C(=O)c2ccccc2[N+](=O)[O-])c2ccccn2)cc1 | 3.72%
Cc1cc2c(cc3c(SCc4nc(-c5ccccc5)oc4C)nnc(C)n32)o1 | 11.7%
CCn1cc2nc(SCc3ccccc3Cl)n(CCc3ccccc3)c(=O)c2n1 | -16.2%
CCOc1ccc(C2C(=O)N(C3CCCCC3)CC(=O)N2CCC2=CCCCC2)cc1OC (configuration not stated) | -3.98%
COc1ccc(-c2nc3sc(CCNS(=O)(=O)c4ccc(F)c(C)c4)c(C)n3n2)cc1 | 16.5%
Cc1cc2c(cc1C)C(c1cccc(OC(C)C)c1)CC(=O)N2 (configuration not stated) | -6.57%
CCc1ccc(S(=O)(=O)Nc2cc3c(C(=O)OCc4ccccc4)c(C)oc3c3ccccc23)cc1 | 28.4%
Cc1ccc(Cl)cc1NC(=O)CSc1nc2ccccc2nc1Cc1ccccc1 | 5.62%
O=C(NCCC1=CCCCC1)c1ccc2c(c1)N(Cc1ccccc1F)C(=O)c1ccccc1S2(=O)=O | 3.43%
Cc1cc(C)cc(NC(=O)Cc2csc(C)n2)c1 | 2.64%
Cc1ccc(NC(=O)CSc2nc3c([nH]c4ccccc43)c(=O)n2-c2ccccc2)cc1Cl | -8.82%
CNC(=O)[C@]1(C(F)(F)F)C[C@H](CCc2ccccc2)CCCO1 | 7.15%
Fc1ccccc1Oc1ncnc2c1oc1ccccc12 | -7.01%
CCCSc1ncc(Cl)c(C(=O)Nc2sc3c(c2C(=O)NCCOC)CCCC3)n1 | 20.3%
Cc1ccc(C)c(N2C(=O)N(Cc3c(F)cccc3Cl)c3ccccc3S2(=O)=O)c1 | -2.54%

SMILES | activity change, negative = inhibition
COc1cc(OC)cc(C(=O)Nc2c(C(=O)Nc3ccc(F)cc3)oc3ccccc23)c1 | -0.263%
Cc1ccc(-c2nn3c(=O)cc(CN4CCN(C(=O)Nc5cccc(C(F)(F)F)c5)CC4)nc3s2)cc1 | -11.5%
Cc1ccc(Nc2nc(N)nc(CN3CCN(Cc4ccccc4)CC3)n2)cc1Cl | -62.2% (active)
O=C(NCc1ccc(F)cc1)c1ccc2nc(N3CCCCC3)sc2c1 | -15.1%
Cn1c(=O)c2c(nc(SCC(=O)Nc3ccc(F)cc3)n2Cc2ccc(Cl)cc2)n(C)c1=O | 3.84%
Cn1c(C(=O)N2CCC(C(=O)N3CCN(c4ccccc4)CC3)CC2)cc2sccc21 | -0.29%
O=C(CS(=O)(=O)c1cccc2nsnc12)N1CCN(c2cccc(Cl)c2)CC1 | -7.54%
CCc1ccc(-n2nc(C)c3c(C)cc(=O)n(CC(=O)Nc4ccc(F)cc4C)c32)cc1 | 1.68%
COc1ccc(Cl)cc1NC(=O)Cn1c(=O)c2ccccc2n2nncc12 | 11.3%
CCCn1c(=N)c(C(=O)NCc2ccccc2)cc2c(=O)n3cccc(C)c3nc21 | -0.876%
COc1ccccc1-n1c(-c2ccc(C)cc2)cn2c3c(=O)n(C)c(=O)n(C)c3nc12 | -8.58%
Cc1nc(SCC(=O)N2CCN(c3ccccc3)CC2)[nH]c(=O)c1C | 14.8%
Cc1ccc(SCC(=O)Nc2ccc3oc(-c4ccccc4C)nc3c2)cc1 | 7.73%
CCN(Cc1ccccc1)S(=O)(=O)c1ccc2c(c1)CCCN2C(C)=O | -2.82%
Cc1ccc(-n2c(SCC(=O)c3ccccc3)nc3c([nH]c4ccccc43)c2=O)cc1 | 13.9%
COc1cccc(CNC(=O)CCc2nc(-c3ccc(C)cc3)no2)c1 | 15.3%
COc1ccc(S(=O)(=O)n2nc(C)c(S(=O)(=O)N3CCCCCC3)c2C)cc1 | -9.9%
O=C(Nc1ccc2c(c1)OCO2)c1cc(-c2cccc(Cl)c2)on1 | 1.26%
CN1CCN(/[N+]([O-])=N/Oc2ccc([N+](=O)[O-])cc2[N+](=O)[O-])CC1 | -8.85%
COc1ccc(C2/C=C\CN(C(=O)c3ccc(C)cc3)C(Cc3ccccc3)C(=O)N2Cc2ccc(F)cc2)cc1 (configuration not stated) | -1.58%
Cn1cc(S(=O)(=O)N2CCCCCC2)cc1C(=O)N1CCN(c2ccc(F)cc2)CC1 | -18.5%
